# Among all 2,200 compounds or so, about 1,200 (55%) were called active. Cut-off not given; nearly all actives show IC50 up to about 92 µM. So high a share suggests a set chosen from earlier hits. The list shows a part of the results.
# Assay: counter assay for TAg ATPase ADP read-out – biochemical, ADP-Hunter, fluorescence, counter-screen (AID 2501);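 further: purified T antigen ATPase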;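 on inhibition: 0% = enzyme with vehicle and 100% = reference inhibitor wells; higher means more inhibition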
# Conditions: series mostly up to 100 µM; inhibition: at the top concentration
SMILES,inhibition,IC50
C=CCNc1nnc(SC2CC(=O)N(c3ccc(OC)cc3)C2=O)s1 (configuration not stated),,11.2 µM (active)
O=C(O)CN1C(=O)/C(=C\c2cc([N+](=O)[O-])ccc2OCc2ccccc2Cl)SC1=S,-18.7% (inactive),
Cc1cc(S(=O)(=O)Nc2c(C)nc3nc[nH]n3c2=O)ccc1F,-32.6% (inactive),
CC1=C/C(=N\OS(=O)(=O)c2ccccc2)C(C(C)C)=CC1=O,-18.8% (inactive),
COc1ccc(NC2CCCN(C(=O)c3cccc(C(F)(F)F)c3)C2)cc1OC (configuration not stated),,12 µM (active)
COc1ccc(NC2CCCN(C(=O)c3ccc(OC)cc3OC)C2)cc1 (configuration not stated),,3.38 µM (active)
O=C(Nn1cnnc1)C1Cc2ccccc2CN1S(=O)(=O)c1ccc(F)cc1 (configuration not stated),-21.5% (inactive),
COc1cccc(NS(=O)(=O)c2ccc3c(c2)C2C=CCC2C(c2ccc(C(=O)O)cc2)N3)c1 (configuration not stated),25.9% (inactive),
O=C(CCc1ccc(O)c(O)c1)NNC(=S)Nc1ccc(Br)cc1Cl,,19.5 µM (active)
CN(C)c1ccc(NC(=O)c2ccc3nc[nH]c3c2)cc1,,3.67 µM (active)
O=C1/C(=C/c2ccco2)SC(=S)N1CCC(=O)N1CCCCC1CCO (configuration not stated),4.5% (inactive),
C/C(=N\NC(=O)c1csc(C)c1C)c1ccc(C)s1,-12.3% (inactive),
CN(C)c1ccc(NC(=O)COC(=O)Cn2nnc3ccccc32)cc1,,4.51 µM (active)
COc1ccccc1-n1cc(CN2CCN(C3CCCCC3)C(CCO)C2)cn1 (configuration not stated),8.82% (inactive),
Cn1c(CCC(=O)Nc2cc(S(C)(=O)=O)ccc2Cl)nc2cc(S(=O)(=O)N3CCOCC3)ccc21,-11.3% (inactive),
N#C/C(=C\c1ccc(O)c(O)c1)C(=O)Nc1ccccc1,,12.6 µM (active)
O=c1cc(-c2ccc(Br)cc2)[nH][nH]1,,12.3 µM (active)
CCOc1cc(/C=N/Nc2nc(-c3cccs3)c(NC(C)=O)s2)ccc1O,,9.71 µM (active)
COc1cc(/C=C/C(=O)OCC(=O)Nc2ccc(S(N)(=O)=O)cc2)ccc1O,,12.2 µM (active)
O=C(O)CSCC(=O)Nc1ccc(-c2nc3ccccc3s2)cc1,-22.8% (inactive),
COCc1cc(CN2CCN(CCc3ccccc3)C(CCO)C2)ccc1OC (configuration not stated),-22.7% (inactive),

SMILES,inhibition,IC50
CCS(=O)(=O)C1=NN2C(=N)/C(=C\c3ccc(SCc4ccco4)o3)C(=O)N=C2S1,21.2% (inactive),
O=C(c1cccc(F)c1)N1CCC(N2CCOCC2)CC1,0.59% (inactive),
CC(=O)Nc1ccc(S(=O)(=O)Nc2nc3ccccc3nc2Nc2ccc(O)cc2)cc1,,7.76 µM (active)
CCOC(=O)C1=C(N)n2c(s/c(=C\c3ccco3)c2=O)=C(C(=O)OCC)C1c1ccco1 (configuration not stated),-0.39% (inactive),
COCCNC(=O)C(=O)Nc1ccc(Cl)cc1C,-0.65% (inactive),
Cc1cc(Cl)ccc1OCCn1cncn1,16% [at 50 µM] (inactive),
O=C(OCCc1ccccc1)c1cc(O)c(O)c(O)c1,,29.2 µM (active)
COc1ccc2nc(COC(=O)c3cccs3)c(C(C)=O)[n+]([O-])c2c1,15% (inactive),
O=C(O)c1ccc(-c2ccc(O)c(F)c2)cc1,,7.49 µM (active)
Clc1ccccc1CSc1nnc(-c2ccco2)c(-c2ccco2)n1,-26.5% (inactive),
COc1cc(/C=N/Nc2nc3ccccc3[nH]2)cc(OC)c1O,,6.33 µM (active)
O=C1c2ccccc2C(=O)N1CCc1c[nH]c2ccc(O)cc12,,7.26 µM (active)
CN(C)CCNC(=O)C(=O)Nc1ccc2c(c1)N(S(=O)(=O)c1cccs1)CCC2,-3.08% (inactive),
CSS(=O)(=O)c1cccc2cccnc12,5.86% (inactive),
CCOC(=O)C1CCCN(C(=O)Cn2sc3nc(C)cc(C)c3c2=O)C1 (configuration not stated),20.5% (inactive),
C/C(=N\NC(=O)CSCc1ccc([N+](=O)[O-])cc1)c1ccccc1,-42.9% (inactive),
COc1cc(/C=c2\sc3n(c2=O)CCCN=3)ccc1O,,4.98 µM (active)
COC(=O)Nc1ccc(S(=O)(=O)N2CCCC(C(=O)N3CCOCC3)C2)cc1 (configuration not stated),-6.27% (inactive),
CCSC1(SCC)N=C(N)C2(C#N)C(c3ccc(OC)c(OC)c3OC)C12C#N (configuration not stated),,96.4 µM (active)
N#Cc1ccsc1NC(=O)CN1CCN(c2ccc(O)cc2)CC1,,6.3 µM (active)
O=C1c2ccccc2C(Nc2ccccc2F)N1c1cccnc1 (configuration not stated),-3.26% (inactive),

SMILES,inhibition,IC50
c1nc2sc3c(c2c2nnnn12)CCC3,19.6% (inactive),
Cc1ccc(NC(=O)COc2ccc(/C(N)=N/O)cc2)cc1C,,29.6 µM (active)
O=C(NCc1ccccc1)c1onc(CSc2ccc(F)cc2)c1C(=O)NCCCN1CCOCC1,20.7% (inactive),
Nc1c(O)cccc1C(=O)O,,7.18 µM (active)
Oc1ccc(-c2csc(Nc3ccccn3)n2)cc1O,,11.2 µM (active)
Oc1ccc2c(c1)oc1cc(O)ccc12,,4.05 µM (active)
C/C(=N\NC(=O)CCC(=O)Nc1ccc(C)c(C)c1)c1cccs1,-20.1% (inactive),
N#Cc1c(Nc2ccccc2Cl)s[nH]c1=O,27.8% (inactive),
Cc1nc(-c2ccc(O)c(O)c2)cs1,,6.64 µM (active)
O=C1c2ccccc2NC2(CCCCC2)N1c1ccc(O)cc1,,5.01 µM (active)
O=[N+]([O-])c1cc([N+](=O)[O-])c2cccnc2c1Oc1ccccc1O,,21.8 µM (active)
CC(C)C(=O)c1ccc(O)c(O)c1,,1.71 µM (active)
COc1cccc(CNc2ccc3[nH]c(=O)[nH]c3c2)c1OCc1ccccc1,,3.98 µM (active)
COc1ccc(-n2c(SCC(=O)Nc3ccc(Cl)cc3)nc(O)c(Cc3ccccc3)c2=O)cc1,-18.5% (inactive),
O=S(=O)(Nc1c(O)ccc2ccccc12)c1ccccc1,20.4% (inactive),
CCOc1cccc(=O)c2c(C)n(-c3ccc(C(=O)O)cc3)c(C)c12,-5.55% (inactive),
COc1ccc(-c2cc(=O)oc3c(O)c(O)ccc23)cc1,,8.96 µM (active)
O=c1[nH]c(=S)[nH]c2c1C(c1ccc(Br)cc1)c1c([nH]c(=S)[nH]c1=O)O2,18.7% (inactive),
N=c1c2c(ncn1CCCO)Oc1ccc3ccccc3c1C2c1ccccc1 (configuration not stated),-10.2% (inactive),
Cc1cc(O)c(C=O)c2c1C(=O)Oc1c(CO)c(O)c3c(c1O2)C(O)OC3=O (configuration not stated),-13.8% (inactive),

# From PubChem BioAssay AID2501 (Southern Research Specialized Biocontainment Screening …, 2010)
